Measured values: PubChem BioAssay AID720513 (Broad Institute, 2013)
Among all 2,100 compounds or so, about 480 (23%) were called active. About 5% were inconclusive and are not listed.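 Rule for the calls: active = fitted curve reaches 40% activation at or below the top valid concentration, in every replicate test; inconclusive = replicate tests disagree on the call; inactive = the rest, including activity in the opposite direction.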 Only a sample is shown. Entries with a potency or affinity are not part of this list.

Assay: activators raising PGC1a acetylation in cells, dose response, cell-based, cherry-picked samples, set 6 (AID 720513);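 note: cells made to overexpress flag tagged PGC1a plus GCN5 acetyltransferase by viral infection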
Conditions: U2OS PGC1a acetylation AlphaLISA, overnight, 0 = neutral, -100 = inhibitor control; series mostly up to 19.5 µM

outcome, inactive:
C[C@H]1CN([C@@H](C)CO)C(=O)CCCn2nncc2CO[C@@H]1CN(C)C(=O)Nc1ccc2c(c1)OCO2
Cc1cc(C(=O)Nc2cccc3c2O[C@H](CN(C)C(=O)Nc2ccc4c(c2)OCO4)[C@@H](C)CN([C@H](C)CO)C3=O)n(C)n1
C[C@H]1CN([C@@H](C)CO)C(=O)Cc2cc(NS(=O)(=O)c3ccc(F)cc3)ccc2O[C@@H]1CN(C)C(=O)Nc1ccc2c(c1)OCO2
C[C@H]1CN([C@@H](C)CO)C(=O)c2cccc(NC(=O)c3ccncc3)c2O[C@H]1CN(C)C(=O)Nc1ccc2c(c1)OCO2
OCCN(Cc1ccccc1)CC1CCCCC1
O=C(Nc1ccccc1F)N1CCCCN2[C@@H](CO)[C@@H](c3ccc(C#Cc4ccccc4)cc3)[C@@H]2C1
CC(=O)Nc1cccc(-c2ccnc3c2CC(C)(C(=O)Nc2ccc(C(C)C)cc2)O3)c1 (stereo unspecified)
COc1ccc(NC(=O)C2(C)Cc3c(-c4cccc(NC(C)=O)c4)ccnc3O2)cn1 (stereo unspecified)
C[C@@H]1CCCCO[C@@H](CN(C)CC2CC2)[C@@H](C)CN([C@H](C)CO)C(=O)c2cc(NC(=O)C3CCCCC3)ccc2O1
CC(=O)Nc1ccc(C(=O)OC2CCOC2=O)cc1 (stereo unspecified)
NC(=O)c1ccc(NC(=O)C#Cc2ccccc2)cc1
COc1ccccc1OCCn1c(C(C)O)nc2ccccc21 (stereo unspecified)
COc1ccccc1C(=O)Nc1ccc2c(c1)C(=O)N(C)C[C@H](OC)[C@H](C)CN(CC1CC1)[C@@H](C)CO2
CCCn1c(=O)c2ccccc2n2c(SCc3c(C(=O)OCC)oc4ccccc34)nnc12
CCCCOc1ccc(/C=C/C(=O)OCC(=O)c2c(N)n(C)c(=O)n(C)c2=O)cc1OCC
COc1ccccc1-c1ccc([C@@H]2[C@H](CO)N(C(C)=O)C23CN(C(C)=O)C3)cc1
C[C@H](CO)N1C[C@H](C)[C@H](CN(C)S(=O)(=O)c2ccc(F)cc2)Oc2ccc(NS(=O)(=O)c3cn(C)cn3)cc2C1=O
O=C(Nc1ccc(C(F)(F)F)cc1)N1C[C@@H]2N[C@H](C1)C2c1ccc(-c2cccc(F)c2)cc1 (stereo partly specified)
CCN(CC)C(=O)c1ccc(O)c(OC)c1
C[C@@H]1CCCCO[C@@H](CN(C)C)[C@@H](C)CN([C@H](C)CO)C(=O)c2cc(NS(=O)(=O)c3ccc(Cl)cc3)ccc2O1
CC(C)NC(=O)Nc1ccc2c(c1)C(=O)N([C@@H](C)CO)C[C@@H](C)[C@H](CN(C)S(=O)(=O)c1ccccc1)OCCCC[C@@H](C)O2
CCCN(C)C[C@H]1OCCCC[C@@H](C)Oc2ccc(NS(=O)(=O)c3ccc(Cl)cc3)cc2C(=O)N([C@@H](C)CO)C[C@H]1C
C[C@@H]1CCCCO[C@H](CN(C)C(=O)Cc2ccccc2)[C@H](C)CN([C@@H](C)CO)C(=O)c2cc(N(C)C)ccc2O1
CC(C)NC(=O)Nc1ccc2c(c1)C(=O)N([C@H](C)CO)C[C@@H](C)[C@H](CN(C)S(=O)(=O)c1ccccc1)OCCCC[C@@H](C)O2
C[C@@H]1CN([C@@H](C)CO)C(=O)c2cc(N(C)C)ccc2O[C@@H](C)CCCCO[C@H]1CN(C)C(=O)c1ccncc1
COc1ccc(NC(=O)N(C)C[C@@H]2OCCCC[C@@H](C)Oc3ccc(NC(=O)Cc4ccccc4)cc3C(=O)N([C@H](C)CO)C[C@@H]2C)cc1
CC(C)NC(=O)Nc1ccc2c(c1)C(=O)N([C@@H](C)CO)C[C@@H](C)[C@H](CN(C)C(=O)NC(C)C)OCCCC[C@@H](C)O2
O=C1CC2CS(=O)(=O)CC2N1c1ccc(Cl)cc1Cl (stereo unspecified)
NS(=O)(=O)c1ccc(CCNC2CC(=O)N(Cc3ccccc3)C2=O)cc1 (stereo unspecified)
O=C1CCN(S(=O)(=O)c2ccc(Cl)cc2)N1
Cc1cc(C)n(CCc2nc3c4ccccc4n(CC#N)c(=O)n3n2)n1
Cc1ccc(C(=O)Cn2c(C(=O)OCCO)cc3ccccc32)cc1
COc1cc(C(=O)O)ccc1Cl
Cc1ccc(Cn2ncc(Cl)c(Cl)c2=O)cc1
C[C@H](CO)N1C[C@H](C)[C@@H](CN(C)C(=O)Nc2cccc3ccccc23)OCCCC[C@H](C)Oc2ccc(N(C)C)cc2C1=O
Cc1ccc(S(=O)(=O)Nc2ccc3c(c2)C(=O)N([C@H](C)CO)C[C@@H](C)[C@@H](CN(C)C(=O)NC(C)C)OCCCC[C@H](C)O3)cc1
Cc1ccc(S(=O)(=O)Nc2ccc3c(c2)C(=O)N([C@H](C)CO)C[C@H](C)[C@H](CN(C)C(=O)NC(C)C)OCCCC[C@@H](C)O3)cc1
Cc1noc(C)c1S(=O)(=O)Nc1ccc2c(c1)C(=O)N([C@H](C)CO)C[C@@H](C)[C@@H](CN(C)S(=O)(=O)c1cccs1)OCCCC[C@H](C)O2
Cc1noc(C)c1S(=O)(=O)Nc1ccc2c(c1)C(=O)N([C@@H](C)CO)C[C@@H](C)[C@@H](CN(C)CC1CCCCC1)OCCCC[C@@H](C)O2
C[C@H]1CCCCO[C@H](CN(C)C(=O)Nc2cccc3ccccc23)[C@@H](C)CN([C@@H](C)CO)C(=O)c2cc(N(C)C)ccc2O1
COc1ccc(NC(=O)Nc2ccc3c(c2)C(=O)N([C@H](C)CO)C[C@H](C)[C@@H](CN(C)S(=O)(=O)c2ccc(Cl)cc2)O3)cc1
C=C1CCN(c2ccc(C(=O)NCc3ccccc3)cc2[N+](=O)[O-])CC1
C[C@H]1CN([C@@H](C)CO)C(=O)Cc2cc(NS(=O)(=O)c3ccc(Cl)cc3)ccc2O[C@H]1CN(C)Cc1ccc(-c2ccccc2)cc1
O=C(Nc1ccc(Cl)c(Cl)c1)N[C@@H]1CC[C@H](CCn2cc(C3CC3)nn2)O[C@H]1CO
O=S(=O)(N[C@@H]1CC[C@@H](CCNS(=O)(=O)c2ccccc2Cl)O[C@H]1CO)c1ccccc1
C[C@@H]1CN([C@@H](C)CO)S(=O)(=O)c2ccc(-c3ccc(C#N)cc3)cc2O[C@H]1CN(C)C(=O)CN(C)C
